The list is not random: actives were taken first. Their share in the collection is about 2.5%.
NOTCH ag: agonists of NOTCH signaling; hit rate 0.4% among 15,000; activation, % at 2.5 µM; NOTCH signaling luciferase reporter cells, luminescence; AID 434982, 2010; in the data active means activation above about 2.2%
PME-1 Maybr inh: inhibitors of human PME-1 in Maybridge library. Protein phosphatase methylesterase 1 (Homo sapiens), Q9Y570. recombinant PME-1, FP-Rh probe fluorescence polarization. inhibition, % at 9 µM. hit rate 0.5% among 16,000. AID 2291, 2010; in the data active means inhibition above about 30%
Target sequence (Q9Y570 whole entry, looked up): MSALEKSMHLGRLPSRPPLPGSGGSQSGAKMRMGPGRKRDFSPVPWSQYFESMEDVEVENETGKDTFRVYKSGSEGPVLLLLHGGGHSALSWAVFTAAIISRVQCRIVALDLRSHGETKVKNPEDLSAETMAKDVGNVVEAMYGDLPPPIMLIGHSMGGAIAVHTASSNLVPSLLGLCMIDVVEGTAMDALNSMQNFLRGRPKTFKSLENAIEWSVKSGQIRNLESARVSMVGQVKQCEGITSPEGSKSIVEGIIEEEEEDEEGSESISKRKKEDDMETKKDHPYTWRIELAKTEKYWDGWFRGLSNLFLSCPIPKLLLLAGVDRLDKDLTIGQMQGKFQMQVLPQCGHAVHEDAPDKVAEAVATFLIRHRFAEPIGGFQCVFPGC
Nox1 inh: inhibitors of human NADPH oxidase 1 (Nox1); Q9Y5S8; hit rate 0.81% among 16,000; AID 1792, 2009; inhibition, % at 6.7 µM; HT29 cells, luminol chemiluminescence ROS
luminol inh ctr: counter-screen for Nox1 inhibitors: inhibitors of luminol chemiluminescence | inhibition, % at 6.7 µM | AID 1823, 2009 | HRP/luminol/H2O2 chemiluminescence counterscreen | hit rate 0.4% among 16,000; further: reference of the scale not given here
rat GALR2 agon: agonists of rat galanin receptor 2 (GALR2); cell-based GALR2 agonist screen; activation, % at 10 µM; hit rate 0.5% among 16,000; AID 833, 2007; in the data active means activation above about 15%
Of the large screens only hits and unclear results are named; the others gave an inactive call. Unless noted, no stated cut-off is given here; in the data, active means inhibition above about 75%; inactive means the rest.

CC(=O)/C(C=Nc1cc(C)c(O)c(Cl)c1)=C(\C)O	Nox1 inh 91.9
O=C(NCc1c(Cl)cccc1Oc1ccccc1)c1ccc2nccnc2c1	none (no result: NOTCH ag)
COC(=O)c1sccc1NC(=O)CC1C(=O)NCCN1C(=O)c1ccccc1 (stereo unspecified)	PME-1 Maybr inh 46.5
O=C1CSc2ccc(C(F)(F)F)cc2N1Cc1c(Cl)cccc1Cl	PME-1 Maybr inh 36.6
N#Cc1nn(-c2ccccc2)c(=O)n(Cc2ccc(Cl)cc2Cl)c1=O	none
O=C(Nc1ccc(-c2csnn2)cc1)C1CC1	none
CCOC(=O)Cn1c(=O)c2ccsc2c2c(C#N)c(SC)sc21	rat GALR2 agon 139.3
NCCNc1c([N+](=O)[O-])cc(C(F)(F)F)cc1[N+](=O)[O-]	none
Cc1ccc(S(=O)(=O)NC(=O)Nc2ccc(N(C)C)cc2)cc1	PME-1 Maybr inh 40.6
CCOC(=O)c1ccc(NC(=S)NC)cc1	NOTCH ag 2.9
COc1ccc(NC(=O)CC2(CC(=O)O)CCCC2)cc1OC	none
CCc1nc2c([nH]1)c(=O)n(C)c(=O)n2C	none
CC1CCN(CC(=O)ON=C(c2ccc(F)cc2)c2ccc(F)cc2)CC1	none
COc1ccc(-n2ncc(NC(=O)NCc3cccs3)c2C)cc1	none
O=C(NNc1nc(-c2cccs2)cs1)c1ccc(Cl)cc1	none
COc1ccc(NS(=O)(=O)c2ccc(C)cc2)c([N+](=O)[O-])c1	none
COc1ncccc1C(=O)Nc1ccccc1Cl	none
Cc1cc(S(=O)(=O)NCc2nn(-c3ccccc3)nc2C)c(C)s1	none
CCOC(=O)c1nsc(/C(C)=N/Nc2ccccc2)c1N	Nox1 inh 97.8
O=[N+]([O-])c1ccc2nc3c(O)c4ccccc4c(O)c3nc2c1	PME-1 Maybr inh 37.7
O=c1cc(Nc2ccc(OC(F)(F)F)cc2)c2ccccc2o1	PME-1 Maybr inh 54.5
N#Cc1cccc(NCCN2CCNC2=O)n1	rat GALR2 agon 46.8
O=C(O)CSCC(=O)Nc1cccc2c1CCCC2	rat GALR2 agon 24.4
O=C(c1ccc(Cl)cc1)n1ccc(-c2cccc([N+](=O)[O-])c2)n1	rat GALR2 agon 26.2
S=c1[nH]c2cccnc2s1	luminol inh ctr 100.2
CCOC(=O)NNC(=S)Nc1ccccc1N1CCOCC1	luminol inh ctr 97.9
COc1ccc(C2CC(c3ccc(C)cc3C)=NN2C(C)=O)cc1 (stereo unspecified)	none
CSc1sc(C(=O)c2cccc([N+](=O)[O-])c2)c2c1C(=O)CC(C)(C)C2	none
CCOC(=O)c1sc(Nc2cccc(Cl)c2C)nc1C	none
CCC(CO)NC(=S)Nc1ccsc1C(=O)OC (stereo unspecified)	none
COC(=O)CNC(=O)c1ccccc1	none
CN1CCN(c2ccc(NC(=O)Nc3ccc(C(F)(F)F)cc3)cc2)CC1	PME-1 Maybr inh 36.1
Cc1nnsc1C(=O)NNc1cc(Cl)ccc1Cl	Nox1 inh 76.4
Cc1c(C(=O)Oc2cccc(C(F)(F)F)c2)n(C)oc1=O	rat GALR2 agon 56.3
O=C1NC(=S)N/C1=C\c1ccccc1Cl	luminol inh ctr 75.4
Cc1cccc(Nc2ncncc2C#N)c1C	none
N#Cc1c(N)sc2c1CCc1ccccc1-2	Nox1 inh 103.4
CC(C)C(=O)NNc1nc2c(c(=O)n(C)c(=O)n2C)n1Cc1ccc(Cl)cc1	Nox1 inh 100.0
c1ccc2c(c1)Nc1nc3ccccc3nc1O2	none
O=C1c2ccccc2C(=O)c2c(O)ccc(O)c21	PME-1 Maybr inh 40.4
O=C(Oc1ccccc1)c1cncc(C#Cc2ccccc2)c1	none
O=C(CSc1ccccn1)Nc1ccc(C2CCCCC2)cc1	none (no result: NOTCH ag)
O=C(NC(=O)c1ccccc1N1CCCCC1)Nc1ccc(Cl)c(Cl)c1	none
Cc1c(C(=O)NNc2cc(C(F)(F)F)ccc2Cl)n(C)oc1=O	none
COc1cccc(NC(=S)NNc2ccc([N+](=O)[O-])cc2)c1	Nox1 inh 98.0
CCC(CO)Nc1nc2c([nH]1)c(=O)n(C)c(=O)n2C (stereo unspecified)	Nox1 inh 93.7
Cc1nnsc1-c1nnc(C2CCCCC2)o1	NOTCH ag 3.8
O=C1CNC(=S)N1Cc1ccccn1	none
Nc1nc(NCc2ccc(-c3cccs3)s2)n[nH]1	none
O=C(NNc1c([N+](=O)[O-])cc(C(F)(F)F)cc1[N+](=O)[O-])c1ccco1	Nox1 inh 89.4
CCOC(=O)c1ccc(NC(=O)C(=S)NCc2ccccc2)cc1	none
CCN(CC)c1ccc(N=C2C=CC(=O)c3ccccc32)c(C)c1	Nox1 inh 99.1
c1ccc2c(c1)NC(c1ccc3c(c1)OCO3)O2 (stereo unspecified)	Nox1 inh 79.7
S=c1[nH]c(=S)c2ccccc2[nH]1	luminol inh ctr 77.1
N#Cc1ccc(N2CCOCC2)c([N+](=O)[O-])c1	none
O=C1c2ccc3ccccc3c2-c2cccc3cccc1c23	PME-1 Maybr inh 39.8
Cc1cc(NC(=O)CN2CCOCC2)n(-c2ccccc2)n1	rat GALR2 agon 137.1
Fc1ccc(-n2c(Cc3ccsc3)n[nH]c2=S)cc1	luminol inh ctr 84.2
O=C(NCC(O)COCc1ccccc1)c1ccccc1 (stereo unspecified)	rat GALR2 agon 29.1 (no result: NOTCH ag)
N#C/C(=C\N1CCc2ccccc2C1)C(=O)c1cccs1	none
O=c1c(Cl)c(N2CCOCC2)cnn1-c1c(Cl)cc(C(F)(F)F)cc1Cl	none
CC(=O)Nc1cc(=O)oc2ccc(NC(=O)c3ccc(F)cc3)cc12	none
O=C(O)c1ccccc1CS(=O)c1ccccc1 (stereo unspecified)	none (no result: NOTCH ag)
O=C(O)CSCC(=O)Nc1cccc(F)c1C(=O)O	none
COc1nc(Nc2ccccc2)nc(OC)n1	none
COC(=O)c1sccc1NC(=S)NCCN1CCNC1=O	luminol inh ctr 98.9
Nc1nc(NCc2cccnc2)n[nH]1	Nox1 inh 76.9
Nc1ccc(Nc2ccc(N)cc2S(=O)(=O)O)cc1	PME-1 Maybr inh 44.3
Cc1cn(CCC(=O)NCc2ccc3c(c2)OCO3)c2ccccc12	NOTCH ag 3.5
O=C(Nc1cccc2[nH]ccc12)C1CCCCC1	NOTCH ag 2.3
COc1c(Cl)cc(Cl)c(OC)c1C(=O)NNc1cc(Cl)ccc1Cl	none
Cc1cc(NC(=O)CSc2n[nH]c(=O)n2-c2ccc3c(c2)OCCO3)n(-c2ccccc2)n1	NOTCH ag 2.2
Cc1cc(Br)ccc1NC(=O)OC(C)(C)C	none
COc1ccc(S(=O)(=O)Nc2cc(C)c(C)cc2[N+](=O)[O-])c(OC)c1	PME-1 Maybr inh 32.6
O=[N+]([O-])c1ccc(OS(=O)(=O)c2cccc3nsnc23)cc1	rat GALR2 agon 47.0
Cc1c(NC(=O)C2CCCCC2)cccc1[N+](=O)[O-]	none
CC(=O)Nc1ccc(S(=O)(=O)NC2CC3CCC(C2)N3C)cc1 (stereo unspecified)	none
Nc1nc(NCc2ccccn2)n[nH]1	Nox1 inh 89.9
Cc1cc(NNC(=O)c2ccccc2Cl)nc2c1c(C)nn2C	Nox1 inh 78.3
O=C(Nc1ccccc1SCC(O)Cn1ccc2ccccc21)c1ccc(Cl)cc1 (stereo unspecified)	none
O=[N+]([O-])c1cc(C(F)(F)F)cc([N+](=O)[O-])c1Sc1ncc2ccccn12	Nox1 inh 102.3 (no result: NOTCH ag)
O=C1CNC(=S)N1Cc1ccccc1Cl	NOTCH ag 2.5

Bioassay records as filed in PubChem.
